# Shown is part of a subset that was picked to be rich in hits.
# CBFb RUNX1 block – blocks binding between human CBF-beta and RUNX1; AID 1477; AlphaScreen CBFb-His/RUNX1-biotin binding, biochemical; 230,000 tested, under 10 active; Potency, µM (doses to about 59.8 µM), for inactives: at the highest dose activity, negative = inhibition, most hits filed as inhibitors; note: % of control where 0% means no effect
# Target sequence (Q01196 whole entry, looked up): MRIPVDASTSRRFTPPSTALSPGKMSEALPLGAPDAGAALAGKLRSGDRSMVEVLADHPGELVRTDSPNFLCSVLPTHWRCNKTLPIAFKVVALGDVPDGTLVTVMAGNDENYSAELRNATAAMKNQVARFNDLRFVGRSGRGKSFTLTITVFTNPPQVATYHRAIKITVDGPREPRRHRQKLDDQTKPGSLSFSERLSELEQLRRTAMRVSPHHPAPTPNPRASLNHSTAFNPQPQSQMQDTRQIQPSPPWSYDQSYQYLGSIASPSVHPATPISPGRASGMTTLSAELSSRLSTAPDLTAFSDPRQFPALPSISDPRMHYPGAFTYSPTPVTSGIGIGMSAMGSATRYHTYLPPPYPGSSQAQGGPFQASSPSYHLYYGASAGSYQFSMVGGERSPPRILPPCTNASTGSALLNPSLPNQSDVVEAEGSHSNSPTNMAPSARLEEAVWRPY
# Target sequence (Q13951 whole entry, looked up): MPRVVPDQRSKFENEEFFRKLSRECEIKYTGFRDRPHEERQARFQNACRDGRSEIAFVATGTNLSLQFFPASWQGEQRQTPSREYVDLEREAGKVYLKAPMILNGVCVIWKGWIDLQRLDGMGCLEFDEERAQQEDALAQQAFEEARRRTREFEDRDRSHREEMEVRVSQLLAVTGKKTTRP
#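 Proteins preincubated together for 20 min at RT before compound addition; 15 min later, nickel and streptavidin beads were added and left 90 min prior to AlphaScreen measurement.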
# ClpP mod – qHTS Assay for Activators of ClpP | purified B. subtilis ClpP, FRET peptide cleavage, 20 min | Potency, µM (top dose mostly 57.5 µM), for inactives: at the top dose activity change, negative = active | 340,000 compounds, 1.9% hits | AID 651965, 2013; active = well fitted falling curve with a large enough effect; inconclusive = small, poorly fitted or top-dose-only effect; inactive = no such curve, though single readings can be large or run the other way; note: potency is the fitted concentration of half-maximal effect; the source files actives as falling curves though it sought activators and does not explain the sign; nearly all actives have a fitted effect of over 65% in size
#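 ClpP 10 microg/mL final, pH 8 Tris/KCl buffer with BSA, glycerol, Tween-20; compound pinned in; FRET-FV substrate; RT 20 min; Ex320/Em430; ΔFRET vs ADEP 5.8 microM, DMSO, no enzyme.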
# a7 integrin act – integrin-mediated muscular dystrophy alleviation activation. alpha7betagal myoblasts, beta-gal FDG fluorescence, 48 h. 350,000 compounds, 0.064% hits. Potency, µM (top dose mostly 38.3 µM), for the others: top-dose activation, actives largely listed as activators. AID 624291;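 note: potency is the fitted concentration of half-maximal effect; 100% = response of the positive control SU9516; nearly all actives have a fitted effect of over 60% in size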
#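 alpha7betagal+/- myoblasts (passage 13, 250/well) treated 48 h at 37C with compounds at 1:260 dilution of DMSO stock. Lysed, then beta-galactosidase activity read as FDG fluorescence (ex 480/em 540) after 30 min, with pre-read for autofluorescence.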
# N370S GC mod – inhibits or activates N370S mutant glucocerebrosidase; P04062; AID 2101; N370S GC spleen homogenate, 4MU-glucoside fluorescence; Potency, µM (doses to about 59.4 µM), for the others: top-dose activity change, negative = inhibition, most hits filed as inhibitors; 330,000 compounds, 0.092% hits;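 note: potency is the fitted concentration of half-maximal effect; 0% = full enzyme activity and -100% = no enzyme basal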
# GRP78 ERSR act – inducers of ER stress response in human glioma cells. U87-MG GRP78 promoter luciferase reporter, 16 h. 420,000 compounds, 0.02% hits. AID 602332. Potency, µM, without a hit: at the highest dose activation, actives largely listed as activators; note: potency is the fitted concentration of half-maximal effect; series mostly up to about 76 µM; % of control where 0% means no effect; nearly all actives have a fitted effect of over 35% in size
#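 ERSR induction read as luciferase luminescence (Bright-Glo, 10 min at room temperature) in stably transfected human U87-MG glioma cells exposed to compounds for 16 h, using GRP78 as sensor.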
# Anesthetic bind – binds horse apoferritin like a general anesthetic | apoferritin/1-aminoanthracene competitive binding, fluorescence | Potency, µM (series often up to 77.5 µM), for the others: top-dose activity change, negative = displacement, actives largely listed as inhibitors | 350,000 compounds, 0.074% hits | AID 485281; note: potency is the fitted concentration of half-maximal effect; % is set by controls: 0 for no effect and ±100 for the full control effect; nearly all actives have a fitted effect of over 20% in size
#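 Horse-spleen apoferritin (10 uM) was mixed with 50% saturated 1-aminoanthracene in PBS, exposed to compounds for 10 min at room temperature, and read for fluorescence (ex 380 nm, em 535 nm). Competitive displacement was fitted with a four-parameter Hill equation.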
# * hit, by the source's call; ? = inconclusive; / = not tested or not shown; ! = repeats disagree; [ ] = another dose, or the depositor's remark. Unless noted, calls come from the whole dose curve; as a rule, active = well fitted curve in the direction sought with a large enough effect; inconclusive = small, poorly fitted or top-dose-only effect, or another doubt; inactive = no such curve, though single readings can be large; an effect the other way counts as inactive or inconclusive.
SMILES,CBFb RUNX1 block,ClpP mod,a7 integrin act,N370S GC mod,GRP78 ERSR act,Anesthetic bind
CC[N+]1(CC(=O)c2ccc(Br)cc2)CCCCC1,/,0.7%,/,/,-1.4%,/
COc1ccc(-c2coc3c2c(C)cc2oc(=O)c(CC(=O)O)c(C)c23)cc1,/,-10.5%,/,/,2.6%,-15.2%
COc1ccc(-c2csc3ncnc(N4CCN(c5ccccc5[N+](=O)[O-])CC4)c23)cc1,/,-1.5%,10µM*,3.9%,-0.9%,-9.0%
COc1ccc(C2Nc3ccccc3C(=O)N2c2ccc(C)cc2)cc1COc1ccccn1 (stereo not drawn),12.0%,31.6µM*,20.2%,25.4%,0.7%,7.6%
CCCn1c(C(CO)Nc2nc(-c3cccc(Br)c3)cs2)nc2ccccc21 (stereo not drawn),/,0.7%,-37.4%,1.78µM*,5.1%,-14.2%
COc1ccccc1Nc1nc2ccc(C)cc2cc1C#N,6.5%,25.1µM*,?,10.7%,-2.0%,-9.0%
CN(C)c1ncc2nc(-c3ccccc3)c(=O)n(Cc3ccc(F)cc3)c2n1,/,/,/,9.1%,-3.3%,/
COC(=O)C1=CN(C2CC2)C=C(C(=O)OC)C1c1ccc(C(=O)OC)cc1,27.5%,31.6µM*,11.2%,27.3%,1.9%,18.0%
O=C(Nc1ccc2c(c1)N(S(=O)(=O)c1cccs1)CCC2)c1c(F)cccc1F,/,11.2µM*,-33.3%,0.6%,-2.7%,/
CCC1C(=O)NCCN1Cc1ccc2c(c1)CN(Cc1cc(OC)c3c(c1)OCO3)CCO2 (stereo not drawn),/,/,/,/,-3.6%,/
COc1ccc(S(=O)(=O)Nc2cc(C)ccn2)cc1,3.1%,14.1µM*,-6.8%,-1.7%,-1.4%,-0.3%
O=C(/C=C/c1ccc(/C=C/C(=O)Nc2ccc(C3=NCCN3)cc2)cc1)Nc1ccc(C2=NCCN2)cc1,?,/,/,-5.6%,-1.5%,43.8%
Cc1ccc(Oc2ccc(S(=O)(=O)N3CCOCC3)cc2C(N)=O)c(-n2nc3ccccc3n2)c1,3.5%,31.6µM*,-11.5%,0.6%,-4.3%,?
Cc1nn2c(nc(N3CCOCC3)c3ccccc32)c1C=C(C#N)C#N,4.2%,-1.5%,17.8%,21.8%,-2.7%,-0.8%
CC(=O)c1ccccc1C(=O)NCC1Cc2cccc(-c3cccnc3)c2O1 (stereo not drawn),/,/,/,/,-4.4%,/
CCC1CN(CCNC(=O)C2CCCCN2C)Cc2cc(OC)ccc2O1 (stereo not drawn),/,/,/,/,1.3%,/
N#Cc1nc(-c2ccc(Cl)cc2)oc1NCc1ccco1,3.1%,11.2µM*,-13.9%,12.6%,-3.0%,-3.9%
O=C(COC(=O)c1cccc2ccccc12)Nc1cccnc1Cl,-2.1%,15.8µM*,11.5%,4.7%,1.9%,-6.4%
COc1ccc(N(CC(=O)NCc2ccc(C)cc2)S(=O)(=O)c2c(C)[nH]c(=O)[nH]c2=O)cc1,/,-1.3%,12.2%,8.91µM*,-6.3%,-6.1%
CCCCC1OC23CCCCC2C(C#N)(C(=N)O3)C1(C#N)C#N (stereo not drawn),-4.0%,?,0.0%,2.2%,-4.4%,198.2%
O=C(O)c1cc2c(ccc3ccccc32)o1,-0.8%,28.2µM*,-7.4%,?,-2.5%,-6.0%
CCCCNc1c(-c2ccc(OC)c(SC3CCCCC3)c2)nc2cnccn12,/,-26.1%,-43.0%,29.3%,-13.0%,/
Cc1ccc(NC(=O)COC(=O)c2ccccc2OCC(=O)Nc2ccc(Br)cc2)c(Br)c1,/,1.6%,/,/,/,/
Cc1nn2c(nc(N3CCCCC3)c3ccccc32)c1C=O,1.6%,12.6µM*,-1.7%,10.0%,0.7%,-9.6%
CCCN1CCN(C(=O)c2cnn(-c3ncc4c(n3)-c3ccccc3CCC4)c2COC)CC1,/,/,/,/,-4.9%,/
SMILES,CBFb RUNX1 block,ClpP mod,a7 integrin act,N370S GC mod,GRP78 ERSR act,Anesthetic bind
COc1ccc(N2CCN(S(=O)(=O)CCNC(=O)COc3cccc(OC)c3)CC2)cc1,/,-10.2%,-9.7%,1.7%,-4.1%,-0.2%
CCCCCCCCCS(=O)(=O)N/N=C/c1cccc([N+](=O)[O-])c1,0.5%,-1.5%,-13.6%,3.8%,-2.3%,7.08µM*
Cc1nc(NCc2c(C)nn(C)c2Cl)sc1-c1ccn(CC2COc3ccccc3O2)n1 (stereo not drawn),/,/,/,/,-2.0%,/
O=c1oc2c3c4c(cc2c(C(F)(F)F)c1CCN1CCOCC1)CCCN4CCC3,24.1%,-3.4%,15.9%,4.6%,-4.1%,0.8%
Cc1ccsc1CN1CCc2nnc(CCNC(=O)c3ccc(F)cc3)n2CC1,/,/,/,/,-7.2%,/
O=C(Nc1ccc(Oc2cccnc2)cc1)c1ccccc1Cl,10.8%,/,10µM*,-6.2%,1.2%,5.8%
CCOC(=O)c1sc(C)c2c1NC(c1ccc(Cl)cc1)NC2=O (stereo not drawn),1.6%,-20.4%,3.0%,8.2%,-5.5%,-3.9%
CC(C)(C)n1ncc2c(=O)n(Cc3ccccc3C#N)cnc21,/,/,/,/,-4.4%,/
O=C(Nc1ncc2c(n1)-c1ccccc1OC2)c1ccc(F)cc1,7.2%,/,4.4%,16.2%,4.0%,-5.2%
CCOc1ccccc1N(CC(=O)NC(C)(C)C)C(=O)c1ccc(CN2CCOCC2)o1,3.6%,-0.3%,17.2%[7.66 µM],-11.4%,-2.7%,-14.6%
Cc1cc(=O)oc2c3c4c(cc12)OCCN4CCC3,1.3%,22.4µM*,2.1%,4.0%,0.8%,677.1%
N#Cc1c(NC(=O)CSc2nc(-c3ccccc3)cc(C(F)(F)F)n2)sc2c1CCC2,-0.6%,25.1µM*,0.7%,18.8%,-5.3%,-7.0%
COc1cc(NC(=O)CN(c2cc(C)cc(C)c2)S(=O)(=O)c2c(C)[nH]c(=O)[nH]c2=O)cc(OC)c1,/,-0.3%,0.7%,?,-0.3%,-5.8%
CCN1C(=O)[C@H]2[C@@H](c3ccc(-c4ccc(OC)cc4)c(OC)c3)N[C@@](Cc3ccccc3)(C(=O)OC)[C@H]2C1=O,/,25.1µM*,-13.6%,/,0.8%,/
Cc1ccc(-n2ncc3c(NCCc4ccccc4)ncnc32)cc1Cl,/,31.6µM*,/,/,3.8%,-3.8%
CC1=C(C(=O)O)N2C(=O)[C@@H](NC(=O)[C@H](N)C3=CCC=CC3)[C@H]2SC1,/,/,/,/,-3.4%,/
CN1CC2(Cc3c1ccc1ccccc31)C(=O)OC(C)(C)OC2=O,-4.4%,14.1µM*!,0.6%,?,-5.5%,156.3%
CCc1ccc(CNC(=O)Cn2nc(-c3ccc(Cl)cc3)ccc2=O)cc1,/,-20.7%,/,/,-1.8%,15.8µM*
Cc1ccccc1NC(=O)CNc1ccccc1C(=O)NCc1ccco1,-1.6%,?,0.0%,10.2%,-4.6%,-16.0%
Cc1ccc(S(=O)(=O)N(Cc2cccc(Cl)c2)C(=O)N2CCN(C)CC2)cc1,/,14.1µM*,29.9%,0.8%,-2.2%,/
Cc1cc2n(n1)C(c1cccs1)Nc1ccccc1-2 (stereo not drawn),4.3%,20µM*,-35.4%,10.5%,6.7%,-12.3%
C#Cc1cccc(C(=O)NCc2nc(-c3ccccc3NC(=O)C3CCCO3)oc2C)c1 (stereo not drawn),/,/,/,/,-2.2%,/
O=C(Nc1nnc(C2=COCCO2)o1)c1cccc(Br)c1,/,0.6%,16.8%,-2.6%,-0.3%,-9.5%
O=C(NCCc1nnc2n1CCN(Cc1ccccn1)CC2)c1ccc(F)cc1,/,/,/,/,-6.2%,/

# Compound activity from PubChem BioAssay.
